Consider 92 molecules from PubChem BioAssay AID1490 (National Center for Advancing Translational Sciences (NCATS), 2009).

The campaign covered roughly 310,000 compounds. About 11,000 (3.5%) were called active. About 4% were inconclusive and are not listed. For the sample, actives were picked, then their nearest neighbours and some compounds at random. Values without a mark were called inactive. Calls follow the shape of the dose curve; as a rule, active = well fitted inhibition curve with a large enough effect; inconclusive = small, poorly fitted or top-dose-only effect, or another doubt; inactive = no such curve, though single readings can be large or run the other way.
Potency is read from the fitted curve at half-maximal effect.

This test has as its target 4'-phosphopantetheinyl transferase ffp (Bacillus subtilis) (UniProt Q9F4F7). In words: qHTS Assay for Inhibitors of Bacillus subtilis Sfp phosphopantetheinyl transferase (PPTase).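 Also: the enzyme is Sfp with the accession as filed and its product quenches rhodamine fluorescence.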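 As to largest response in the series, negative = inhibition: 0% = enzyme reaction without inhibitor and -100% = no enzyme wells.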 The settings on record: Biochemical Sfp PPTase activity. In a few lines: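 After 15 min at room temperature with compound, 15 nM Sfp received 5 uM rhodamine-CoA plus 12.5 uM BHQ-2-ybbR (50 mM Hepes pH 7.6, 10 mM MgCl2). Rate came from the fluorescence difference over 30 min, ex 525/em 598 nm.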
A general note: In qHTS, concentration-response curves come from the screen itself.
Turning to `CN(CCc1ccccn1)C1CCCN(S(=O)(=O)c2ccccc2Cl)C1` (configuration not stated), the largest response in the series, negative = inhibition was 8.81%. Same read-out and setting: in the case of `FC(F)Oc1ccc(NC(=S)NCc2ccco2)cc1Cl` it was -3.21%. The same measure, in the same setting: in the case of `COc1cc(C(=O)N[C@@H](C)C(=O)NCc2ccco2)cc(OC)c1OC` it was 8.28%.

For `CCOc1cccc(/C=N/N2C(=O)CSC2=S)c1O`, the Potency is 10 µM (active). For the molecule `COc1ccc2c(c1)c1nc3n(c(=O)c1n2CC(=O)Nc1ccccc1)CCS3`, the largest response in the series, negative = inhibition is 1.1%. For `O=C(Nc1ccccc1)O/N=C1\CCCCC1c1ccc([N+](=O)[O-])cc1[N+](=O)[O-]` (configuration not stated), the largest response in the series, negative = inhibition is -6.23%. Consider `COc1ccc(OC)c(-c2c(=O)n(OCc3ccccc3Br)c3ccccc3[n+]2[O-])c1`, for which the largest response in the series, negative = inhibition is 9.79%. Take `COc1ccccc1CN1CCN(Cc2cc(OC)c(OC)cc2OC)CC1`: the Potency was 79.4 µM (active). As for `CCCCCn1c(SCCC(C)C)nc2c1c(=O)[nH]c(=O)n2C`, the Potency is 28.2 µM (active).

Take `Cc1cc(C)c2oc(C(=O)Nc3ccc(S(=O)(=O)Nc4nccc(C)n4)cc3)cc(=O)c2c1`: the largest response in the series, negative = inhibition was 13.2%. As for `CC(OC(=O)c1ccccc1N1C(=O)C2C3CCC(C3)C2C1=O)C(=O)c1ccccc1` (configuration not stated), the largest response in the series, negative = inhibition is 11.3%. In the case of `CCOC(=O)c1c(C)nn(-c2ncccc2NC(=O)CCC(=O)O)c1C`, the Potency is 89.1 µM (active). `O=c1[nH]c2c(c(=O)n1Cc1ccccc1)CCC2`: the largest response in the series, negative = inhibition is 4.99%. Consider `Cc1ccc(-n2c(SCC(=O)NCCC3=CCCCC3)nc3n[nH]c(C)c3c2=N)cc1Cl`, for which the largest response in the series, negative = inhibition is 14.5%. For the molecule `Cc1cccc(NC(=O)CSCC(=O)Nc2nnc(C3CC3)s2)c1`, the largest response in the series, negative = inhibition is -4.58%.

Take `Brc1ccc(-c2nn[nH]n2)cc1`: the largest response in the series, negative = inhibition is 19%. Take `CCn1cc(C(=O)NCCCN2CCCCCC2)c(=O)c2cc(S(=O)(=O)N3CCc4ccccc4C3)ccc21`: the Potency is 89.1 µM (active). As for `Cn1cc(-c2nc3cnc(N4CCNCC4)nc3n(CCc3ccccc3)c2=O)c2ccccc21`, the Potency was 39.8 µM (active). For `O=c1[nH]c(SCc2ccccc2)nnc1-c1ccccc1`, the largest response in the series, negative = inhibition was 15.9%.

Regarding `Cc1ccc(S(=O)(=O)C(C#N)c2nc3ccccc3nc2N2CCCC2)cc1C` (configuration not stated), the Potency was 50.1 µM (active). `CCN(CC(=O)Nc1ccc(Cl)c(S(=O)(=O)N(C)C)c1)Cc1nc2ccccc2c(=O)[nH]1`: the largest response in the series, negative = inhibition is -31.5%. For `CCC(C)(C)NC(=O)C1c2ccccc2Oc2ccccc21`, the largest response in the series, negative = inhibition is 14.9%. Same read-out and setting: next, `Cn1c(SCC(=O)c2ccc(F)cc2)nnc1-c1ccccn1`: -4.04%; `CCC(c1nnnn1Cc1ccco1)N(CCc1ccccc1)Cc1cc2ccc(OC)cc2[nH]c1=O` (configuration not stated): -15.9%. In the case of `CCOc1ccc(S(=O)(=O)N2CCC(c3ccccc3)CC2)cc1C(=O)O`, the largest response in the series, negative = inhibition is 13.6%. For `O=C(c1cccc(F)c1)N1CCC2(CC1)CCN(c1ccccc1)CC2`, the largest response in the series, negative = inhibition is 2.37%. Consider `Cc1cccc(NC(=O)c2sc3nc4c(c(-c5ccco5)c3c2N)CCC4)c1`, for which the largest response in the series, negative = inhibition was -15.6%. On the same count and under the same terms, in the case of `O=C(Nc1cc(-c2nc3ncccc3o2)ccc1Cl)c1ccco1` it was 0.0878%; in that of `CC1CCN(S(=O)(=O)c2ccc(NC(=O)C3CC(=O)N(c4ccccc4)C3)cc2)CC1` (configuration not stated), 6.28%. Regarding `Cc1cc(C)nc(S/C=C/C(=O)c2ccccc2)n1`, the Potency is 20 µM (active). For the molecule `Cc1cccc([C@@H]2[C@@H]3C(=O)N(Cc4ccccc4)C(=O)[C@@H]3[C@]3(C)C(=O)N(c4ccc(Br)cc4)C(=O)N23)c1`, the largest response in the series, negative = inhibition was 0.791%.

For `Cc1occc1C(=O)NC1CCCN(Cc2ccc(CC(C)C)cc2)C1` (configuration not stated), the largest response in the series, negative = inhibition was 10%. Turning to `CC1CN(CCOc2ccccc2[N+](=O)[O-])CC(C)O1` (configuration not stated), the largest response in the series, negative = inhibition was -26.3%. Take `CCC1S/C(=N/N=C/c2ccco2)NC1=O` (configuration not stated): the largest response in the series, negative = inhibition is 3.46%.

With `COc1cc(Cl)c(C)cc1NC(=O)CSc1nnc(-c2ccco2)n1CC(C)C`, the Potency was 44.7 µM (active). `COc1cc(CNC2CCCC2)c(Br)cc1OCc1ccccc1`: the largest response in the series, negative = inhibition is 9.9%. Same read-out and setting: next, `Nc1c(Cl)cc(-c2csc(N3CCCC3c3nc4cc(Cl)c(Cl)cc4n3CCOCCO)n2)cc1Cl` (configuration not stated): -23.5%. Same read-out and setting: next, `COc1ccc(C2c3[nH]c4ccccc4c3C[C@H]3C(=O)N(CC(C)C)CC(=O)N23)c(OC)c1` (some centres not stated): -0.0198%; `O=C(Nc1ccccc1Cl)Nn1cnnc1`: 10.7%. On the same count and under the same terms, next, `O=c1[nH]c(-c2ccccc2)c(-c2ccccc2)[nH]1`: 2.86%; `COc1ccccc1C(=O)NNC(=O)CCN1C(=O)/C(=C\c2ccccc2)SC1=S`: -10.5%. On to `O=C1/C(=C\c2ccsc2)NC(=S)N1c1ccccc1`, for which the largest response in the series, negative = inhibition is 4.5%. Consider `Nc1nnnn1CC(=O)N/N=C/c1ccc(-c2cccc(Cl)c2)o1`, for which the Potency is 25.1 µM (active). In the case of `O=[N+]([O-])c1ccccc1/C=N/n1c(COc2ccccc2)n[nH]c1=S`, the Potency was 56.2 µM (active). On to `CC(O)c1nc2c(c(=O)n(C)c(=O)n2C)n1C` (configuration not stated), for which the largest response in the series, negative = inhibition was 11.9%. Take `COc1cc(C(C(=O)NC2CCCC2)N(C(=O)c2ccco2)c2ccccc2C(C)=O)cc(OC)c1OC` (configuration not stated): the largest response in the series, negative = inhibition was 9.66%.

As for `O=C(O)c1cc(S(=O)(=O)N(Cc2ccccc2)c2ccccc2)ccc1Cl`, the largest response in the series, negative = inhibition was 19%. Consider `CCOc1ccc2[nH]c(=O)c(C(c3nnnn3CCOC)N3CCOCC3)cc2c1` (configuration not stated), for which the largest response in the series, negative = inhibition is 17.1%.

Regarding `COc1cccc(-n2c(N)cc(=O)nc2SCC(=O)Nc2cc(C)on2)c1`, the largest response in the series, negative = inhibition was 21.7%. Consider `O=C(CSc1ccc(-c2ccco2)nn1)Nc1cccc(F)c1`, for which the Potency is 15.8 µM (active). Regarding `CCC(=O)Nc1sc(C(=O)N2CCCCC2)c(C)c1C#N`, the largest response in the series, negative = inhibition was 8.83%. In the case of `COc1ccc(OC)c(CCNC(=O)c2nn(C)c3c2CS(=O)(=O)c2ccccc2-3)c1`, the largest response in the series, negative = inhibition is 15.7%. With `COc1cccc2cc(-c3cc(=O)oc4cc(C)c(O)cc34)oc12`, the largest response in the series, negative = inhibition was -19.1%. On the same count and under the same terms, in the case of `COc1ccccc1Oc1nc(-c2cccnc2)nc2ccccc12` it was -13.5%; in that of `CC1Cc2cc(/C(O)=C3\C(=O)C(=O)N(Cc4cccnc4)C3c3ccccc3F)ccc2O1` (configuration not stated), 11.3%; in that of `Cc1ccccc1-c1nc(N(C)Cc2ccco2)c2ccccc2n1`, -22.5%.

Turning to `COC(=O)C(NS(=O)(=O)c1ccc(F)cc1)c1ccccc1` (configuration not stated), the largest response in the series, negative = inhibition was 16.1%.

For `Cc1ccc(S/C(=N\S(=O)(=O)c2ccc(Cl)cc2)c2ccccc2)cc1`, the Potency is 56.2 µM (active). Regarding `CCCn1c(SCC(=O)N2CCc3ccccc32)nnc1-c1ccncc1`, the largest response in the series, negative = inhibition was 15.4%. Regarding `COc1ccc2nc(SCc3ccccc3)nc(C)c2c1`, the largest response in the series, negative = inhibition was -4.22%. For the molecule `COc1ccc(C(=O)NC(C)Cn2nc(C)cc2C)cc1OC1CCN(C(C)=O)CC1` (configuration not stated), the largest response in the series, negative = inhibition is 12.4%. The same measure, in the same setting: next, `O=C(c1c(F)cccc1Cl)N1CCN(c2ccccn2)CC1`: 2.71%. On to `COc1ccc(CNC(=O)C2CCN(C(=O)c3ccco3)CC2)cc1`, for which the largest response in the series, negative = inhibition was 5.46%.

Take `COc1cccc(CN2CCN(Cc3ccc4cccc(F)c4n3)CC2CCO)c1` (configuration not stated): the largest response in the series, negative = inhibition was 13.8%. For `CCOc1ccc(S(=O)(=O)NCCSc2ccccc2)cc1`, the largest response in the series, negative = inhibition was 6.97%.

Consider `COc1ccc(C2/C(=C(/O)c3ccc4c(c3)CC(C)O4)C(=O)C(=O)N2Cc2ccncc2)cc1` (configuration not stated), for which the largest response in the series, negative = inhibition was -0.196%. Consider `NC(=O)C1CCN(CC(O)CSc2ccc(F)cc2)CC1` (configuration not stated), for which the largest response in the series, negative = inhibition was 0.977%. Turning to `S=C(c1ccccc1)N1CCCC1`, the largest response in the series, negative = inhibition is 9.23%. Turning to `C=C(C)CNC(=S)N/N=C/c1ccccc1OCC(=O)O`, the Potency was 12.6 µM (active).

With `CCOC(=O)C1CCN(C(=O)C2CCCN(S(=O)(=O)c3ccc(OC)c(Cl)c3)C2)CC1` (configuration not stated), the largest response in the series, negative = inhibition was 3.96%. Same read-out and setting: next, `CCOCCCNC(=O)C1(O)c2cc(Br)ccc2NC(=O)N1c1ccc(C)c(C)c1` (configuration not stated): -2.61%. `Cc1ccc(Nc2nc(-c3sc(NC(=O)c4ccccc4)nc3C)cs2)cc1`: the largest response in the series, negative = inhibition was 0.727%. With `CCOC(=O)C1(Cc2cccc(OC)c2)CCN(C(C)COC)CC1` (configuration not stated), the largest response in the series, negative = inhibition was 2.4%. The same measure, in the same setting: next, `COc1cccc(C(=O)NC(=O)Nc2nc(C)cc(C(F)(F)F)n2)c1`: 14.9%. For the molecule `CCOC(=O)c1sc(NC(=O)c2sc(C)nc2C)nc1C`, the largest response in the series, negative = inhibition is 11.7%. `CCOc1cc(C(=S)N2CCOCC2)ccc1O`: the Potency was 14.1 µM (active).

Turning to `CCN(CC)S(=O)(=O)c1cc([N+](=O)[O-])ccc1NNC(=O)Nc1ccccc1`, the Potency is 56.2 µM (active). Turning to `O=C(Nc1cccc([N+](=O)[O-])c1)Nn1cnnc1`, the largest response in the series, negative = inhibition is 16.6%. On the same count and under the same terms, next, `CCOC(=O)C1=C(CN2CCc3ccccc32)NC(=O)NC1c1cccc([N+](=O)[O-])c1` (configuration not stated): 3.8%; `Cc1cccc(OCC(=O)NCCNC(=O)c2cccnc2)c1`: 3.63%; `COc1ccc(CCNC(=O)C(=O)NCC2OCCN2S(=O)(=O)c2ccc(OC)c(C)c2)cc1` (configuration not stated): 8.83%.

For `CNC(=O)C(=O)N/N=C/c1ccccn1`, the Potency was 79.4 µM (active). With `Cn1c(=O)n(Cc2ccco2)c(=N)c2c3c(sc21)CCCC3`, the largest response in the series, negative = inhibition was -9.41%. Take `O=C(CN1C(=O)COc2ccccc21)NCCN1CCc2ccccc2C1`: the largest response in the series, negative = inhibition was 7.58%. For `Cc1cc(Cl)ccc1NC(=S)NCCCN1CCCC1=O`, the largest response in the series, negative = inhibition was 5.94%. `CC1CC(C)CN(CCCNC(=O)c2csc3c2CCCCC3)C1` (configuration not stated): the largest response in the series, negative = inhibition was 5.49%. Turning to `COc1ccc(CNC(=O)C2CCN(S(=O)(=O)c3ccc(SC)cc3)CC2)cc1`, the largest response in the series, negative = inhibition is 8.97%.

As to `CSc1nc2ccccc2c(=O)n1Cc1ccc(F)cc1`, the largest response in the series, negative = inhibition was -16.2%. Turning to `CCCOc1ccc(C2=CSC3=NCCN23)cc1Cl`, the largest response in the series, negative = inhibition was 16%. For the molecule `CN(C)c1cc(N)c2ccccc2n1` (tested in a mixture with another compound), the Potency was 56.2 µM (active). For the molecule `O=C(CCNC(=O)C1CCN(S(=O)(=O)c2ccccc2)CC1)NC1CC1`, the largest response in the series, negative = inhibition is 5.65%. The same measure, in the same setting: next, `N#Cc1ccccc1NC(=O)c1ccc2c(c1)OCO2`: 20.2%.
